About 79,000 compounds went through this panel and 15% of them were active in at least one assay; those are over-represented in the sample as a whole. Rule as the data show it: active = growth inhibition above about 70%; inactive = the rest.
Experiments:
[1] = NCI Yeast Anticancer Drug Screen. Data for the rad50 strain (AID 155);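 also: 0% = growth of vehicle-only cultures of the same strain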; conditions: S. cerevisiae rad50 strain growth inhibition; at 50.0 µM; active compounds read high
Outline: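 A DNA repair-deficient yeast mutant serves as the test organism; compound-induced growth inhibition is calculated against vehicle-treated cells.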

[2] = NCI Yeast Anticancer Drug Screen. Data for the mec2-1 strain (AID 157); conditions: S. cerevisiae mec2-1 strain, at 50.0 µM, active compounds read high
Outline: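 Using mec2-1 yeast: add compound, measure growth, express inhibition versus vehicle-treated cultures.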

[3] = NCI Yeast Anticancer Drug Screen. Data for the sgs1 mgt1 strain (AID 161);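 also: 0% = growth of cultures given vehicle only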; conditions: S. cerevisiae sgs1 mgt1 strain, at 50.0 µM, active compounds read high
Outline: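 Growth of a repair-deficient yeast mutant was monitored after compound treatment and expressed as inhibition relative to vehicle-treated cultures.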

[4] = NCI Yeast Anticancer Drug Screen. Data for the cln2 rad14 strain (AID 165);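 also: 0% = growth equal to vehicle treated cultures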; conditions: S. cerevisiae cln2 rad14 strain, at 50.0 µM, active compounds read high
Outline: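 Yeast strain cln2 rad14, bearing defects in cell cycle control and DNA repair, serves as the test system; values reflect growth inhibition compared with vehicle.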

[5] = NCI Yeast Anticancer Drug Screen. Data for the bub3 strain (AID 167); conditions: S. cerevisiae bub3 mutant strain, at 50.0 µM, active compounds read high
Outline: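 Inhibition values come from growth of compound-treated mutant yeast normalised to vehicle-treated controls.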

[6] = NCI Yeast Anticancer Drug Screen. Data for the mlh1 rad18 strain (AID 175); conditions: S. cerevisiae mlh1 rad18 strain growth inhibition; at 50.0 µM; active compounds read high
Outline: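 Steps: expose repair-defective yeast to compound; measure growth; express inhibition against vehicle-treated controls.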

Measured: growth inhibition

C/C(=N\NC(=O)CCCCC(=O)N/N=C(\C)c1ccc(C)cc1)c1ccc(C)cc1
inactive: [1] -3.65% | [2] -11.3% | [3] 10.4% | [4] -45.7% | [5] -1.9% | [6] -2.7%

CC(C)OC(=O)C(=O)Nc1cccc(Cl)c1
inactive: [1] -3.45% | [2] -14.1% | [3] -29.5% | [4] -65.8% | [5] -15.3% | [6] -2.5%

OCC1NC(CO)C(O)C1O (stereo unspecified)
inactive: [1] 6.5% | [2] 8.1% | [3] 6.5% | [4] 1.05% | [5] 9.2% | [6] 11.2%

Cc1ccc(-n2nc3c(c(C#N)c2=O)-c2ccccc2C3=O)cc1
inactive: [1] -27.6% | [2] -4.4% | [3] -31.8% | [4] -38.5% | [5] -2.7% | [6] -14.3%

Cc1nc2ccccc2nc1CC(=O)c1ccccc1
inactive: [1] 43.3% | [2] 15.3% | [3] 48% | [4] 18.5% | [5] 54.4% | [6] 43.5%

CN(C)S(=O)(=O)C1(c2ccccc2)CCCC1
inactive: [1] 15.1% | [2] 9.85% | [3] 6.2% | [4] -1.5% | [5] -7% | [6] 1.9%

CC1(c2ccc(Cl)cc2)NC(=O)N(CC(N)=O)C1=O (stereo unspecified)
inactive: [1] 3.6% | [2] -0.1% | [3] -10.8% | [4] -11% | [5] -7.8% | [6] 8.6%

Cc1ccc(C)c(C2NC(=O)c3ccccc3N2)c1 (stereo unspecified)
inactive: [1] -15.8% | [2] -9.25% | [3] -44.8% | [4] -30.2% | [5] -52.2% | [6] -19.8%

CCC1(C)C(=O)NC(=O)N1C(C)=O (stereo unspecified)
inactive: [1] -5.1% | [2] -21.4% | [3] -3.85% | [4] -44.2% | [5] -12.3% | [6] -7.55%

COc1cc(/C=C/C(=O)c2sc(-n3nc(-c4ccccc4)cc3-c3ccccc3)nc2C)ccc1O
inactive: [1] 6% | [2] -13.6% | [3] -34.4% | [4] 4.9% | [5] 26.4% | [6] -10%

CC(=O)[C@H]1CC[C@H]2[C@@H]3CCC4=CC(=O)CC[C@]4(C)[C@H]3C[C@H](OS(=O)(=O)c3ccc(C)cc3)[C@]12C
inactive: [1] 20.3% | [2] 18.1% | [3] 31.2% | [4] 38.7% | [5] 12.1% | [6] 15.4%

O=C1c2ccccc2C(=O)c2c3c(cc([N+](=O)[O-])c21)OCO3
inactive: [1] -18.2% | [2] 12.1% | [3] 9.05% | [4] 25.7% | [5] -3% | [6] -9.75%

O=C1c2ccccc2C(=O)c2c(O)cc([N+](=O)[O-])cc21
inactive: [1] 18.2% | [2] 3.05% | [3] 11.7% | [4] 6.05% | [5] 14.2% | [6] -1.5%

CCCCCC/C=N\NC(N)=S
inactive: [1] -17.1% | [2] 14.2% | [3] 30.4% | [4] -71.1% | [5] 17.9% | [6] 28.2%

CN(CCS)C(=N)N
inactive: [1] 4.75% | [2] -14.9% | [3] 2.55% | [4] 7.8% | [5] -0.65% | [6] -11.4%

Cc1cccc(NC(=O)CC(=O)N2N=C(N3c4ccccc4Sc4ccccc43)CC2c2ccccc2)c1 (stereo unspecified)
inactive: [1] -1.85% | [2] -5.5% | [3] -10.1% | [4] -9.55% | [5] -5.35% | [6] -41.8%

O=C1NC(N2CCCC(CO)C2)=N/C1=C\c1cccs1 (stereo unspecified)
inactive: [1] 8.1% | [2] -6.8% | [3] -3.4% | [4] 3.25% | [5] -14.4% | [6] -39.7%

C=C1C(OC(C)=O)CC(OC(C)=O)C2(C)C(OC(C)=O)C(OC(C)=O)C3=C(C)C(OC(=O)/C=C/c4ccccc4)CC(C(OC(C)=O)C12)C3(C)C (stereo unspecified)
inactive: [1] 4.8% | [2] -12.1% | [3] 5.6% | [4] -4.75% | [5] 20.6% | [6] 15.6%

COC(=S)OC1CC(n2cnc3c(N)ncnc32)OC1CO[Si](C)(C)C(C)(C)C (stereo unspecified)
inactive: [1] -10.2% | [2] -8.25% | [3] 2.55% | [4] -1.2% | [5] 11.1% | [6] 4.9%

CCO/C(C)=N/NC(=O)c1n[nH]c2ccccc12
inactive: [1] 4.1% | [2] -1.45% | [3] -10.6% | [4] 0.05% | [5] -11.3% | [6] 12%

Cc1cc(C(=O)c2ccccc2)ccc1[N+](=O)[O-]
inactive: [1] 23.1% | [2] -11% | [3] -7.35% | [4] -0.5% | [5] -0.65% | [6] 7.1%

COc1ccc2oc3c(C)cc4c(OC)nnc(OC)c4c3c2c1
inactive: [1] -43.8% | [2] -52.9% | [3] -13.4% | [4] -18.1% | [5] -5.35% | [6] -12.8%

CCc1ccccc1NC(=O)Nc1ccc(C(=O)O)c(O)c1
inactive: [1] 33.6% | [2] 10.2% | [3] 27.4% | [4] 21.4% | [5] 29.8% | [6] 26.4%

CC(C)CCC[C@@H](C)[C@H]1CC[C@H]2[C@@H]3CC=C4C[C@@H]([n+]5ccccc5)CC[C@]4(C)[C@H]3CC[C@]12C
inactive: [1] -2.45% | [2] -9.8% | [3] 0.95% | [4] 8.15% | [5] -14.1% | [6] -7.55%

COc1cc(C2C(Cl)C(=O)N2n2cnc3ccccc3c2=O)ccc1O (stereo unspecified)
inactive: [1] -22.7% | [2] 3.3% | [3] -11.2% | [4] 12.8% | [5] -10.2% | [6] -11.8%

O=[N+]([O-])c1cc(Cl)ccc1NC(Nc1ccc(Cl)cc1[N+](=O)[O-])C(Cl)(Cl)Cl
inactive: [1] 44.5% | [2] 10.1% | [3] 28.4% | [4] -31.9% | [5] 3.6% | [6] 35.8%

O/N=C1/C(=C/c2ccc(Br)cc2)CCCC1C(NO)c1ccc(Br)cc1 (stereo unspecified)
inactive: [1] 0.9% | [2] -9.8% | [3] -27.4% | [4] 24.2% | [5] 0.45% | [6] -12.9%

Cc1cccc(C)n1
inactive: [1] -1.85% | [2] -22.1% | [3] -3.15% | [4] -1.85% | [5] -6.55% | [6] -21.4%

CCC(=O)NCCO
inactive: [1] -26.9% | [2] -17.7% | [3] -5.65% | [4] -103% | [5] -9% | [6] -5.25%

c1ccc(CSC2(SCc3ccccc3)CCCC2)cc1
inactive: [1] -7.3% | [2] -19.3% | [3] -22.6% | [4] 11.8% | [5] -1.1% | [6] -4.45%

CCOC(=O)c1c[nH]c2nc(N)ccc2c1=O
inactive: [1] -3.75% | [2] -0.2% | [3] 9.9% | [4] -16.4% | [5] -0.7% | [6] -5.4%

NC(N)=NC(N)=Nc1cccc(S(=O)(=O)c2cccc(N=C(N)N=C(N)N)c2)c1
inactive: [1] 8.1% | [2] -0.55% | [3] -0.1% | [4] 12.8% | [5] -3.95% | [6] 13.2%

CCOC(=O)c1nc2cc(N3CCOCC3)c(F)cc2[nH]c1=O
inactive: [1] 16.9% | [2] 23.6% | [3] 23.2% | [4] 3.45% | [5] 28.2% | [6] 34%

CC/C=C(\CCC)C(C#N)(CC)C(=O)OCC (stereo unspecified)
inactive: [1] 9.1% | [2] -33.6% | [3] -21.2% | [4] -7.6% | [5] -24.6% | [6] -9.55%

COc1ccc2cc1Oc1ccc(cc1)CC1c3cc(c(OC)cc3CCN1C)Oc1c(O)c(OC)cc3c1C(C2)N(C)CC3 (stereo unspecified)
inactive: [1] 14.6% | [2] -10.4% | [3] 10.8% | [4] 16.2% | [5] 15.8% | [6] 1.95%

CCOC(=O)CCCCCCC(=O)OCC
inactive: [1] 19.1% | [2] 5.35% | [3] 5.05% | [4] 1.95% | [5] 1.1% | [6] 23.4%

CCCC(=O)c1cc(-c2cc(C(=O)CCC)nc(N)n2)nc(N)n1
inactive: [1] 3.65% | [2] -3.4% | [3] 3.1% | [4] -15.9% | [5] -7.1% | [6] -0.4%

Nn1c(=S)[nH]nc(/C=C/c2ccc3c(c2)OCO3)c1=O
inactive: [1] 38.9% | [2] 20.1% | [3] 3.8% | [4] -19.1% | [5] 6.35% | [6] 15.6%

CN(C)C(=S)OCC(C)(C)C
inactive: [1] -1.45% | [2] -14.8% | [3] -18.3% | [4] -35.3% | [5] 3.4% | [6] -23.6%

O=C(CCC/C(CC(=O)c1ccc(Cl)cc1)=N\NC(=O)c1cc2ccccc2cc1O)Nc1cccc([N+](=O)[O-])c1
inactive: [1] 52% | [2] 47.2% | [3] 52.9% | [4] 25.6% | [5] 6% | [6] 56.8%

CCNC(=O)C(C(=O)OCCN(CC)CC)c1ccccc1 (stereo unspecified)
inactive: [1] 2.05% | [2] 5.7% | [3] -3.3% | [4] -1.05% | [5] -14.7% | [6] 16.7%

From PubChem BioAssay (NCI)
